Several values for one entry are separate records, joined by “and”; a condition that tells them apart may be missing. Equal values may be shown once. Some structures have more than one record in an assay (separate samples or runs), and their calls can disagree. Activity calls are given as the source filed them. The calls were made as follows: active = hit-call score of the fitted dose curve at least 0.9, where 1 is the maximum; inactive = score below 0.9.

The text below walks through data of PubChem BioAssay (EPA / NIEHS).

Read-out in assay [1]: Human Leukocyte Antigen - DR isotype (HLADR), HLA-DRA (gene 3122)
Put plainly: BSK_CASM3C_HLADR: BioMAP Diversity Plus: CASM3C Assay for Human Leukocyte Antigen - DR isotype (HLADR) Biomarker Activity (AID 2283043).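 Also: cell-surface HLA-DR protein level quantified by ELISA.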 To be noted: primary human coronary artery smooth muscle cells; actives raise or lower the signal.

Read-out in assay [2]: Macrophage colony-stimulating factor (MCSF), CSF1 (gene 1435)
In words: BSK_CASM3C_MCSF: BioMAP Diversity Plus: CASM3C Assay for Macrophage colony-stimulating factor (MCSF) Biomarker Activity (AID 2283044).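 Also: M-CSF protein amount quantified by ELISA after 24 h exposure.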 To be noted: primary human coronary artery smooth muscle cells; actives raise or lower the signal.

Read-out in assay [3]: Low-density lipoprotein receptor (LDLR), LDLR (gene 3949)
Put plainly: BSK_CASM3C_LDLR: BioMAP Diversity Plus: CASM3C Assay for Low-density lipoprotein receptor (LDLR) Biomarker Activity (AID 2283045).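 Also: LDLR protein level on the cell surface quantified by ELISA.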 The settings on record: primary human coronary artery smooth muscle cells; actives raise or lower the signal.

Read-out in assay [4]: Monocyte Chemoattractant Protein-1 (MCP1), CCL2 (gene 6347)
In words: BSK_CASM3C_MCP1: BioMAP Diversity Plus: CASM3C Assay for Monocyte Chemoattractant Protein-1 (MCP1) Biomarker Activity (AID 2283046).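 Also: MCP-1 level quantified by ELISA 24 h after dosing.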 The settings on record: primary human coronary artery smooth muscle cells; actives raise or lower the signal.

Assay [5] is described as follows: BSK_CASM3C_Proliferation: Cell Proliferation Assessment in the BioMAP Diversity Plus: CASM3C Assay (AID 2283047).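 Also: sulforhodamine B total protein stain as relative cell number at 560 nm; sub-confluent cells exposed 48 h before staining; fitted both ways against DMSO so gain or loss of cell number.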 To be noted: primary human coronary artery smooth muscle cells.
Read-out in assay [6]: Monokine induced gamma interferon (MIG), CXCL9 (gene 4283)
Put plainly: BSK_CASM3C_MIG: BioMAP Diversity Plus: CASM3C Assay for Monokine induced gamma interferon (MIG) Biomarker Activity (AID 2283048).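 Also: MIG protein level measured by ELISA.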 To be noted: primary human coronary artery smooth muscle cells; actives raise or lower the signal.

Read-out in assay [7]: serum amyloid A (SAA), SAA1 (gene 6288)
In words: BSK_CASM3C_SAA: BioMAP Diversity Plus: CASM3C Assay for serum amyloid A (SAA) Biomarker Activity (AID 2283049).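 Also: SAA protein level quantified by ELISA.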 To be noted: primary human coronary artery smooth muscle cells; actives raise or lower the signal.

Assay [8] can be described thus: BSK_CASM3C_SRB: Viability Assessment in the BioMAP Diversity Plus: CASM3C Assay (AID 2283050).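 Also: total protein by SRB staining as cytotoxicity measure in parallel cultures.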 The settings on record: primary human coronary artery smooth muscle cells.
Read-out in assay [9]: Thrombomodulin, THBD (gene 7056)
In words: BSK_CASM3C_Thrombomodulin: BioMAP Diversity Plus: CASM3C Assay for Thrombomodulin Biomarker Activity (AID 2283051).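 Also: thrombomodulin protein level measured by ELISA 24 h after dosing.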 To be noted: primary human coronary artery smooth muscle cells; actives raise or lower the signal.

Read-out in assay [10]: Tissue Factor, F3 (gene 2152)
In words: BSK_CASM3C_TissueFactor: BioMAP Diversity Plus: CASM3C Assay for Tissue Factor Biomarker Activity (AID 2283052).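 Also: cell surface tissue factor protein level read by ELISA.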 To be noted: primary human coronary artery smooth muscle cells; actives raise or lower the signal.

Read-out in assay [11]: Interferon-gamma inducible Protein 10 (IP10), CXCL10 (gene 3627)
In words: BSK_hDFCGF_IP10: BioMAP Diversity Plus: hDFCGF Assay for Interferon-gamma inducible Protein 10 (IP10) Biomarker Activity (AID 2283053). The settings on record: primary human foreskin fibroblasts; actives raise or lower the signal. In outline:
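Primary foreskin fibroblasts, human; 24 h compound exposure; IP-10 by ELISA; bidirectional fit vs DMSO.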

Read-out in assay [12]: Urokinase-type plasminogen activator receptor (uPAR), PLAUR (gene 5329)
In words: BSK_CASM3C_uPAR: BioMAP Diversity Plus: CASM3C Assay for Urokinase-type plasminogen activator receptor (uPAR) Biomarker Activity (AID 2283054).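 Also: cell-surface uPAR protein level quantified by ELISA.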 To be noted: primary human coronary artery smooth muscle cells; actives raise or lower the signal.

Read-out in assay [13]: Vascular cell adhesion molecule 1 (VCAM1), VCAM1 (gene 7412)
In words: BSK_CASM3C_VCAM1: BioMAP Diversity Plus: CASM3C Assay for Vascular cell adhesion molecule 1 (VCAM1) Biomarker Activity (AID 2283055).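 Also: VCAM-1 protein level quantified by ELISA on the cells.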 The settings on record: primary human coronary artery smooth muscle cells; actives raise or lower the signal.

Read-out in assay [14]: Collagen III, COL3A1 (gene 1281)
In words: BSK_hDFCGF_CollagenIII: BioMAP Diversity Plus: hDFCGF Assay for Collagen III Biomarker Activity (AID 2283056). To be noted: primary human foreskin fibroblasts; actives raise or lower the signal. In outline: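 Response relative to DMSO, fitted in both directions, reflects ELISA-measured collagen III in human primary skin fibroblasts 24 h after compound addition.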

Read-out in assay [15]: Epidermal growth factor receptor (EGFR), EGFR (gene 1956)
Put plainly: BSK_hDFCGF_EGFR: BioMAP Diversity Plus: hDFCGF Assay for Epidermal growth factor receptor (EGFR) Biomarker Activity (AID 2283057). The settings on record: primary human foreskin fibroblasts; actives raise or lower the signal. The method in brief: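 hDFCGF system, primary human foreskin fibroblasts; compound 24 h; EGFR measured by ELISA; DMSO = negative control/baseline; bidirectional fitting.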

Read-out in assay [16]: Interleukin-8 (IL8), CXCL8 (gene 3576)
In words: BSK_hDFCGF_IL8: BioMAP Diversity Plus: hDFCGF Assay for Interleukin-8 (IL8) Biomarker Activity (AID 2283058). The settings on record: primary human foreskin fibroblasts; actives raise or lower the signal. In outline: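 Fibroblast monolayers (human foreskin, hDFCGF) received test chemical for 24 h before ELISA detection of IL-8; either increases or decreases relative to DMSO count as activity.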

Assay [17] is described as follows: BSK_hDFCGF_Proliferation: Cell Proliferation Assessment in the BioMAP Diversity Plus: hDFCGF Assay (AID 2283059).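 Also: curves fitted for both rise and fall of signal versus DMSO baseline.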 The settings on record: primary human foreskin fibroblasts. In outline:
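Sub-confluent human foreskin fibroblast cultures receive test chemical […]. Relative cell number is quantified by sulforhodamine B staining (0.1%, after 10% TCA fixation) at 560 nm, with bidirectional fitting referenced to DMSO.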

Read-out in assay [18]: Macrophage colony-stimulating factor (MCSF), CSF1 (gene 1435)
Put plainly: BSK_hDFCGF_MCSF: BioMAP Diversity Plus: hDFCGF Assay for Macrophage colony-stimulating factor (MCSF) Biomarker Activity (AID 2283060). To be noted: primary human foreskin fibroblasts; actives raise or lower the signal. In outline: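 fibroblasts (human foreskin, primary), 24 h post-dose; M-CSF by ELISA; bidirectional fit, DMSO = baseline.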

Assay [19] is described as follows: BSK_hDFCGF_SRB: Viability Assessment in the BioMAP Diversity Plus: hDFCGF Assay (AID 2283061).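 Also: cells exposed to compound for 24 h before the read.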 To be noted: primary human foreskin fibroblasts. The method in brief:
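SRB-based viability read on primary human skin fibroblasts at 24 h: TCA fixation, 0.1% dye, 560 nm. Gain or loss of signal is fitted against the DMSO negative control.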

Read-out in assay [20]: TIMP metallopeptidase inhibitor 1 (TIMP1), TIMP1 (gene 7076)
Put plainly: BSK_hDFCGF_TIMP1: BioMAP Diversity Plus: hDFCGF Assay for TIMP metallopeptidase inhibitor 1 (TIMP1) Biomarker Activity (AID 2283062). To be noted: primary human foreskin fibroblasts; actives raise or lower the signal. The method in brief:
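Bidirectional curve fitting against DMSO baseline yielded this endpoint, based on ELISA detection of TIMP-1 in primary human foreskin fibroblasts exposed to compound for 24 h.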

With `CCOC(=O)c1ccccc1C(=C1C=C(Br)C(=O)C(Br)=C1)c1cc(Br)c(O)c(Br)c1`, the result in [1], in [2], in [3], in assay [7], in assay [8] and in [10] was inactive. Besides, the outcome in assay [12], in assay [15] and in [19] was inactive. For the same molecule, the AC50 in assay [4] was 17.4 µM (active) and 20 µM (active); in assay [5] it was 20.3 µM (active) and 22.1 µM (active); in assay [6], 19.4 µM (active) and 22.2 µM (active); in assay [9], 15.8 µM (active) and 20.4 µM (active); in assay [11] it was 3.65 µM (active) and 3.77 µM (active); in [13], 19.4 µM (active) and 23.1 µM (active). For the same molecule, the AC50 in assay [14] is 3.29 µM (active) and 3.26 µM (active); in assay [16], 8.71 µM (active) and 8.48 µM (active); in [17] it was 3.46 µM (active) and 3.43 µM (active); in assay [18], 5.09 µM (active) and 3.85 µM (active); in assay [20], 3.75 µM (active) and 3.67 µM (active).
Turning to `COc1ccc2nc(N)sc2c1`, the result in [1], in assay [2], in assay [3], in assay [4], in assay [5] and in [6] was inactive. The result in assay [7], in assay [8], in assay [9], in [10], in assay [11] and in [12] was inactive. In addition, the outcome in assay [13], in [14], in assay [15], in assay [16], in assay [17] and in [18] was inactive. The result in assay [19] and in assay [20] was inactive.
As for `CC1OC1C1CCC2(C)OC2C1` (stereo unspecified), the result in [1], in assay [2], in assay [3], in [4], in assay [5] and in [6] was inactive. Moreover, the outcome in assay [7], in [8], in assay [9], in assay [10], in assay [11] and in assay [12] was inactive. For the same molecule, the result in assay [13], in assay [15], in assay [16], in assay [17], in [18] and in assay [19] was inactive. For the same molecule, the outcome in [20] was inactive. The AC50 in [14] is 11.4 µM (active).
In the case of `O=C(c1ccc(O)cc1)c1ccc(O)cc1O`, the outcome in [1], in [2], in assay [3], in [4], in [6] and in assay [7] was inactive. Besides, the result in assay [8], in assay [9], in assay [10], in assay [11], in [12] and in assay [13] was inactive. Also, the outcome in [14], in assay [15], in assay [16], in assay [17], in [18] and in [19] was inactive. In addition, in assay [20], the result was inactive. Also, the AC50 in assay [5] was 15.7 µM (active) and 10.5 µM (active); in assay [13], 5.81 µM (active).
For the molecule `CCOc1nc(F)cc2nc(S(=O)(=O)Nc3c(Cl)cccc3C(=O)OC)nn12`, the outcome in assay [1], in assay [2], in assay [3], in [4], in assay [5] and in assay [6] was inactive. The outcome in [7], in assay [8], in assay [9], in assay [10], in assay [11] and in assay [12] was inactive. Also, the result in assay [13], in assay [14], in [15], in assay [16], in assay [17] and in assay [18] was inactive. The result in assay [19] and in assay [20] was inactive.

The term AC50 denotes the concentration giving half of the maximal activity seen.
